# Screening data (PubChem BioAssay)
# The list is not random: actives were taken first. Their share in the collection is about 2.4%.
# Pol beta inh = DNA polymerase beta (human) inhibition; P06746; Pol beta primer extension/strand displacement, fluorescence kinetic; Potency, µM (doses to about 114 µM), for the others: at the top dose activity change, negative = inhibition, usual class: inhibitors; 1.3% of 340,000 active; AID 485314; note: potency is the fitted concentration of half-maximal effect; % is set by controls: 0 for no effect and ±100 for the full control effect
#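 Pol beta (10 nM) was preincubated with compound for 15 min at room temperature. The reaction was then started with 50 nM substrate and read immediately and after a further 10 min at room temperature.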
# Pol eta inh-1 = blocks human DNA polymerase eta activity; 1.2% of 390,000 active; Potency, µM (titrated, usually from 114 µM), without a hit: at the top dose activity change, negative = inhibition, hits mostly inhibitors; Q9Y253; recombinant Pol eta, fluorescent DNA replication assay; note: potency is the fitted concentration of half-maximal effect; % is set by controls: 0 for no effect and ±100 for the full control effect
# Target sequence (Q9Y253 whole entry, looked up): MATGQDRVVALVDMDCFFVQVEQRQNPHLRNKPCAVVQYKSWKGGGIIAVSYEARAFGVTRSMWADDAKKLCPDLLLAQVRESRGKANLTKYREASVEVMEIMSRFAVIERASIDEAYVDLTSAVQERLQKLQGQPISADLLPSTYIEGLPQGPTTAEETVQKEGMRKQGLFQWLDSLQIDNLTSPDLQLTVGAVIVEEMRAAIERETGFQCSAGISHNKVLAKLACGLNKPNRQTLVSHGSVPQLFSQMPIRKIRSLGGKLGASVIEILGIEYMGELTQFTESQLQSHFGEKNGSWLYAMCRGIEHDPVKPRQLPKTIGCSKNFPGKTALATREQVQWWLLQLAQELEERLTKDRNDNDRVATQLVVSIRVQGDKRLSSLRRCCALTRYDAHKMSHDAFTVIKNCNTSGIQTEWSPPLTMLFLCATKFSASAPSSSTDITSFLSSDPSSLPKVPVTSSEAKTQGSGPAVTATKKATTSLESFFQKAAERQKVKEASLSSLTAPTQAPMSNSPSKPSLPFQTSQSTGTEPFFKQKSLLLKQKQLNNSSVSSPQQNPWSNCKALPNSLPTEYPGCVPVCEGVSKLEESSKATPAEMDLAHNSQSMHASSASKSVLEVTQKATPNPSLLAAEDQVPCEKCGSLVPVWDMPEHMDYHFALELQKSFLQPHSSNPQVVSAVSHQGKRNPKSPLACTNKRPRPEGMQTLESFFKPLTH
#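 Pol eta (10 nM) was preincubated with compounds for 15 min at room temperature, after which fluorescent replication substrate (50 nM final) was added to start the reaction. Fluorescence was read kinetically at 0 and 10 min.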
# Pol kappa inh-1 = inhibitors of human DNA polymerase kappa; Q9UBT6; purified Pol kappa, fluorescent DNA synthesis assay, 10 min; Potency, µM (top dose mostly 107 µM), inactives show at the top dose activity, negative = inhibition, most hits filed as inhibitors; 0.53% of 400,000 active; AID 588579; note: potency is the fitted concentration of half-maximal effect; % is set by controls: 0 for no effect and ±100 for the full control effect
#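 10 nM Pol kappa was preincubated with compounds for 15 min at room temperature. Reaction started with 50 nM (final) substrate. Fluorescence read kinetically at 0 and 10 min.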
# WRN helicase inh = blocks human WRN helicase. WRN helicase unwinding, fluorescent forked duplex, kinetic. Potency, µM (top dose mostly 114 µM), for the others: at the highest dose activity change, negative = inhibition, hits mostly inhibitors. 0.46% of 360,000 active; note: potency is the fitted concentration of half-maximal effect; % is set by controls: 0 for no effect and ±100 for the full control effect; nearly all actives have a fitted effect of over 55% in size
#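 WRN at 20 nM final preincubated with compound 15 min at room temperature; reaction started with 100 nM fluorophore/quencher forked duplex oligonucleotide and 2 mM ATP final. Unwinding followed kinetically by red fluorescence (ex 525, em 598 nm).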
# POLI inh = DNA polymerase iota (human) inhibition; Pol iota fluorescent replication assay, 10 min; Q9UNA4; AID 588590; Potency, µM (top dose mostly 115 µM), for the others: top-dose activity, negative = inhibition, actives largely listed as inhibitors; 1% of 390,000 active; note: potency is the fitted concentration of half-maximal effect
#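 Pol iota at 10 nM preincubated 15 min with compounds at room temperature; reaction started with fluorescent substrate, 50 nM final. Fluorescence read kinetically at 0 and 10 min; buffer-only wells as negative control.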
# FEN1 inh = human FEN1 inhibition. Recombinant FEN1 flap cleavage, fluorescence, 15 min. Potency, µM (doses to about 114 µM), without a hit: at the top dose activity change, negative = inhibition, hits mostly inhibitors. 0.35% of 390,000 active; note: potency is the fitted concentration of half-maximal effect; % is set by controls: 0 for no effect and ±100 for the full control effect; nearly all actives have a fitted effect of over 65% in size
#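 Enzyme 10 nM, 15 min RT preincubation with compound; start with substrate 50 nM final; reads at 0 and 15 min; qHTS titration, four-parameter Hill fit.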
# TbPGK inh = blocks T. brucei phosphoglycerate kinase; shares compounds with Pol kappa inh-1; TbPGK coupled GAPDH assay, Kinase-Glo luminescence; Potency, µM (doses to about 57.5 µM), without a hit: at the highest dose activity change, negative = inhibition, most hits filed as inhibitors; 79% of 500 active; AID 686980; note: potency is the fitted concentration of half-maximal effect; % is set by controls: 0 for no effect and ±100 for the full control effect; nearly all actives have a fitted effect of over 65% in size
# POLI cherry-pick = Inhibitors of human DNA polymerase iota, confirmation | shares compounds with Pol kappa inh-1 | Pol iota primer extension, TAMRA/BHQ fluorescence | Potency, µM, hits mostly inhibitors | 77% of 1,500 active | AID 720496; note: potency is the fitted concentration of half-maximal effect
# GALK inh confirm = galactokinase (human) inhibition, confirmation; Potency, µM (series often up to 115 µM), without a hit: at the highest dose activity, negative = inhibition, usual class: inhibitors; 70% of 150 active; purified GALK, Kinase-Glo ATP depletion luminescence; shares compounds with Pol eta inh-1
# Redox cycling = generates H2O2 by redox cycling, flagging GALK artifacts; Phenol red-HRP H2O2 redox cycling, absorbance 600 nm; Potency, µM (series often up to 115 µM), inactives show at the top dose activity change, negative = H2O2 signal, actives largely listed as inhibitors; AID 2035; 40% of 150 active; shares compounds with Pol eta inh-1
# HEK293 tox = counter-screen for GALK inhibitors: HEK293 cell cytotoxicity; Potency, µM (titrated, usually from 46.1 µM), inactives show top-dose activity change, negative = cytotoxicity, usual class: inhibitors; HEK-293 viability, ATP luminescence (CellTiter-Glo), 24/48 h; 10% of 170 active; shares compounds with Pol eta inh-1; note: potency is the fitted concentration of half-maximal effect; % is set by controls: 0 for no effect and ±100 for the full control effect
# Pol kappa inh-2 = Pol kappa (human) inhibition, cherry-pick confirmation; 76% of 920 active; purified Pol-kappa, fluorescent strand-displacement substrate; shares compounds with Pol eta inh-1; Potency, µM, hits mostly inhibitors; note: potency is the fitted concentration of half-maximal effect
# Pol eta inh-2 = confirmation of human DNA polymerase eta inhibitors | shares compounds with Pol eta inh-1 | Pol eta primer extension, TAMRA/BHQ fluorescence, 10 min | Potency, µM, most hits filed as inhibitors | 64% of 2,600 active | AID 720502; note: potency is the fitted concentration of half-maximal effect
# * marks the source's active call; other numbers are inactive results; ? = inconclusive; . = no result given; [ ] = dose if it differs, or a comment. Calls come from the whole dose curve; as a rule, active = well fitted curve in the direction sought with a large enough effect; inconclusive = small, poorly fitted or top-dose-only effect, or another doubt; inactive = no such curve, though single readings can be large; an effect the other way counts as inactive or inconclusive.
SMILES,Pol beta inh,Pol eta inh-1,Pol kappa inh-1,WRN helicase inh,POLI inh,FEN1 inh,POLI cherry-pick,Pol eta inh-2,others
Cc1ccc(S(=O)(=O)C2(C(=O)Nc3ccc(Cl)c(C(F)(F)F)c3)CC2)cc1,-6%,-27%,-1%,.,7%,-19%,.,.,
CC1CCC(NC(=O)c2ccc(CS(=O)(=O)c3ccc(Cl)cc3)o2)CC1 (stereo not drawn),-15%,-19%,-2%[60.1 µM],.,6%,6%,.,.,
Cc1ccccc1CN1[C@H]2CCCC[C@@H]2OCCS1(=O)=O,.,.,-22%,.,32%,-12%,.,.,
Oc1ccc(-c2csc(-c3cccnc3)n2)cc1O,?,25µM*,32µM*,?,28µM*,-18%,84*,?,
NCc1ccccc1Sc1ccccc1CO,.,.,-3%[19.4 µM],.,.,.,.,.,
CCOc1cccc(C(c2c(C)n(C)n(-c3ccccc3)c2=O)c2c(C)n(C)n(-c3ccccc3)c2=O)c1OC,-3%,-20%,-11%,0%,-1%,20%,.,.,
COc1cc(C(c2c(C)[nH][nH]c2=O)c2c(C)[nH][nH]c2=O)ccc1OC(C)C,6%,-5%,-13%,-20%,-2%,-16%,.,.,
N#C/C(=C\c1ccc(-c2ccc(C(=O)O)cc2)o1)C(=O)Nc1ccc(F)cc1,?,5.6µM*,56µM*,56µM*,10µM*,45µM*,27*,27*,
Cc1ccc(C(=O)OCC(=O)c2ccc(CC(=O)N3CCOCC3)s2)c(C)c1,.,16µM*,18µM*,50µM*,13µM*,0%,42*,?,Pol kappa inh-2=38*
CCOC(=O)CN1C(=O)S/C(=C\c2ccc(-c3ccc(C(=O)O)c(Cl)c3)o2)C1=O,?,10µM*,40µM*,-12%[11.6 µM],20µM*,?,?,30*,Pol kappa inh-2=17*
COc1ccc(Cc2nc3ccccc3n2CC(=O)N/N=C/c2ccc(C)cc2O)cc1OC,7.9µM*,?,?,-20%[11.6 µM],20µM*,?,9.5*,67*,Pol kappa inh-2=30*
O=C(OCc1ccccc1F)c1ccc(-c2nnn(Cc3ccccc3)n2)cc1,-1%,.,-2%,.,-1%,5%,.,.,
CC(=O)NC1=NN(C(C)=O)C(C)(c2ccc3ccccc3c2)S1 (stereo not drawn),1%,-19%,-5%,5%,11%,-4%,.,.,
O=C1C=C(N2CCOCC2)c2ccccc2C1=O,-11%,5.6µM*,-8%,-19%,1.8µM*,-18%,17*,7.6*,GALK inh confirm=8.4µM*;Redox cycling=4.7µM*;HEK293 tox=14µM*
Cn1nc(-c2ccc(F)cc2)nc2c(=O)n(C)c(=O)nc1-2,.,.,7%,.,-97%,-15%,1.3*,0.85*,
Cc1ccccc1OCc1ccc(-c2nc(C#N)c(NCc3cccnc3)o2)o1,17%,-18%,-15%,.,-10%,-22%,.,.,
O=S(=O)(c1cc(O)ccc1O)c1cccc2c(S(=O)(=O)c3cc(O)ccc3O)cccc12,.,4.5µM*,18µM*,32µM*,7.9µM*,35µM*,8.4*,15*,TbPGK inh=3.7µM*;Pol kappa inh-2=9.5*
O=C(O)C1Oc2cc3ccccc3cc2O1,7.9µM*,18µM*,-98%,-27%,28µM*,-30%,75*,48*,Pol kappa inh-2=8.4*
CCc1ccc(NC(=O)CN(c2ccc(C)cc2)S(=O)(=O)c2cccs2)cc1,22%,-17%,-6%,.,5%,-26%,.,.,
COc1cc(/C=C2\SC(=O)N(Cc3ccc(F)cc3)C2=O)cc([N+](=O)[O-])c1O,0%,50µM*,5%,-14%[11.6 µM],-10%,?,84*,76*,Pol kappa inh-2=27*
COc1cc(C(=O)NNC(=O)c2ccc(NC(C)=O)cc2)cc(OC)c1OC,5%,-3%,6%,1%,17%,0%,.,.,
CCc1c(C)sc2c1CCN(C(=O)Nc1cc(Cl)c(OC)cc1OC)C2c1ccccc1 (stereo not drawn),0%,-7%,-11%[60.1 µM],.,?,1%,.,.,
CCOC(=O)CC(NS(=O)(=O)c1ccc2[nH]cc(C(=O)O)c(=O)c2c1)c1ccc(OCC)c(OC)c1 (stereo not drawn),3.5µM*,4µM*,50µM*,1%[11.6 µM],20µM*,-17%,34*,27*,
CC(=O)c1cccc(NC(=O)c2cc3c(s2)-c2c(C)cccc2OC3)c1,14%,-4%,-3%,.,-11%,12%,.,.,
CN(C)C(=O)COC(=O)c1ccc(S(=O)(=O)NCc2ccco2)cc1,25µM*,22µM*,?,-4%[11.6 µM],?,16%,60*,38*,
Cc1cccc(-n2nnnc2S(C)(=O)=O)c1,-1%,5%,-8%[60.1 µM],.,?,10%,.,.,
O=C(O)c1ccc(/C=N/NC(=O)c2cc(-c3ccc4c5c(cccc35)CC4)n[nH]2)cc1,28µM*,25µM*,?,?,?,?,60*,38*,Pol kappa inh-2=12*
COc1ccc(C(=O)/C=C/c2ccc(OCc3ccccc3)cc2)cc1CSCC(=O)O,5%,45µM*,-20%,?,45µM*,-17%,?,?,
NCC(=O)c1c[nH]c2ccccc12,.,.,-23%,.,?,0%,.,.,
C(=Nc1ccc2ccccc2n1)c1ccccn1,.,.,2%,.,-2%,6%,.,.,
